Compound activity deposited in PubChem by The Scripps Research Institute Molecular Screening Center.
NR2F2 inh – NR2F2 (human) inhibition, primary screen | P24468 | HEK293T NGFI-A luciferase reporter, luminescence | inhibition, % at 8.6 µM | 0.7% of 370,000 active;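 active = inhibition above a per-plate cutoff, mean inhibition of test wells between control levels plus 3 SD, cut at about 38% in these data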;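 note: cells cotransfected with COUP-TFII expression vector driving the NGFI-A reporter; 0% = median of COUP-TF2 test wells and 100% = reporter-only cells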
LRH-1 inv ag – suppresses constitutive activity of human LRH-1; HEK293T StAR-luciferase reporter, LRH-1 transfected, 24 h; AID 602396; inhibition, % at 3.6 µM; 0.13% of 360,000 active;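 active = inhibition above the mean inhibition of all tested compounds plus 3 SD, cut at about 73% in these data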;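 note: 0% = DMSO wells and 100% = reporter-only cells lacking LRH-1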
SRC3 inh – inhibits human SRC3 coactivator. Q9Y6Q9. HEK293 GAL4-SRC3 luciferase reporter, luminescence. inhibition, % at 3.6 µM. 0.17% of 360,000 active;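 active = inhibition above a per-campaign cutoff, the mean of all compounds plus 3 SD, cut at about 60% in these data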;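 note: 0% = DMSO-treated cells and 100% = gossypol-treated cells at 36 µM; higher means less SRC3-driven luciferase light from the GAL4 reporter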
SRC2 inh – human SRC2 (NCOA2) inhibition; Q15596; HEK293 GAL4-SRC2 luciferase reporter, luminescence; inhibition, % at 9 µM; 0.17% of 370,000 active;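 active = inhibition above the mean inhibition of all tested compounds plus 3 SD, set per campaign, cut at about 52% in these data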;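 note: 0% = DMSO treated cells and 100% = cells given Gossypol at 36 µM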
SRC1 inh – human NCOA1 inhibition; HEK293 GAL4-SRC1 luciferase reporter, luminescence; inhibition, % at 3.6 µM; 0.12% of 360,000 active;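 active = inhibition above the campaign mean plus 3 SD, with each screening campaign given its own cutoff, cut at about 60% in these data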;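 note: 0% = DMSO treated cells and 100% = gossypol at 36 µM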
Gal4-VP16 ctr – VP16 inhibition counter-screen for COUP-TFII; 25% of 2,500 active; inhibition, % at 8.5 µM; HEK293 Gal4-VP16 luciferase reporter, luminescence; AID 687007; shares compounds with NR2F2 inh; in the data active = inhibition above about 13%
COUP-TFII conf – COUP-TFII (NR2F2) inhibition, confirmation assay; 45% of 2,500 active; HEK293 NGFI-A luciferase reporter, luminescence; AID 687008; inhibition, % at 8.5 µM; shares compounds with NR2F2 inh;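 active = mean inhibition over three repeats above a set limit taken from the earlier primary screen, cut at about 38% in these data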;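 note: 100% = cells given the luciferase reporter alone without the COUP-TF2 vector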
Starred values were filed as active, the others as inactive; nt = not tested or not shown. A selection: hits, their analogues and other compounds. The true share with any hit is near 0.84%.

SMILES	NR2F2 inh	LRH-1 inv ag	SRC3 inh	SRC2 inh	SRC1 inh	Gal4-VP16 ctr	COUP-TFII conf
CCCCn1c(N)c(N(CCC(C)C)C(=O)CSc2nc3ccccc3n2C)c(=O)[nH]c1=O	-8	2	-1	8	7	nt	nt
OC[C@@H]1CN(Cc2ccc(-c3ccccc3)cc2)C[C@H](n2cnc3c(NCc4ccc(F)cc4)ncnc32)O1	75*	29	7	45	8	2	54*
Cc1cc(NCCc2c[nH]c3ccccc23)ccc1Nc1cccnc1	4	nt	nt	-7	nt	nt	nt
c1ccc(CNc2ncnc3ccccc23)cc1	64*	25	42	38	38	8	53*
Cc1ccc(C(=O)N/N=C/c2ccc([N+](=O)[O-])s2)cc1	53*	47	56	83*	48	84*	93*
COc1ccccc1CNc1nc(Nc2cccc(-c3cnco3)c2)c2sccc2n1	48*	6	-9	-5	10	1	21
COc1ccc(NC(=O)C2CCCN2S(=O)(=O)c2cccc3cccnc23)c(OC)c1 (centres undefined)	4	4	3	4	-5	nt	nt
CCCN1CCCCC(NC(=O)c2ccc(C)cc2C)C1=O (centres undefined)	-7	nt	nt	14	nt	nt	nt
O=C(NCc1ccccc1)[C@H]1CCCN1C(=O)[C@H]1CCCN1C(=O)c1cccc(Cl)c1	-21	nt	nt	4	nt	nt	nt
CCC(=O)N1CCCc2cc(S(=O)(=O)N3CCN(c4ccccc4F)CC3)ccc21	50*	13	0	18	13	-3	13
COc1ccc(CN2CCN(Cc3ccc4ccccc4c3)CC2)cc1OC	41*	7	-8	33	19	10	30
c1nc(NCc2ccc3c(c2)OCO3)c2cc(-c3ccoc3)ccc2n1	39*	17	60	27	51	-19	10
CCN(CC)c1ccc(NC(=O)CCCCCN2C(=O)c3ccccc3C2=O)cc1	33	-6	-27	4	2	nt	nt
CCN(CC)S(=O)(=O)c1ccc(Oc2ccc(S(=O)(=O)N(CC)CC)cc2)cc1	38*	22	12	16	2	3	9
CC(C)(C)c1ccc(C(=O)Nc2ccc(CC(=O)O)cc2)o1	95*	53	58	87*	59	84*	91*
Cc1[nH]nc2c1C(c1ccc(Br)cc1)N(c1ccccc1)C2=O (centres undefined)	-1	nt	nt	-4	nt	nt	nt
Cc1cc(=O)[nH]c(N/N=C/c2ccccn2)n1	-35	37	5	26	10	nt	nt
COc1cc([C@@H]2c3cc4c(cc3[C@H](O)[C@H]3COC(=O)[C@H]23)OCO4)cc(OC)c1OC	-57	32	27	14	-7	nt	nt
CCOC(=O)c1c(-c2ccccc2)csc1NC(=O)CSc1nc(N)cc(N)n1	61*	9	3	21	15	7	27
NC(Cc1ccc(Cl)cc1)c1csc(NC(=O)NCC2CCCCC2)n1 (centres undefined)	81*	-8	12	60*	-4	2	0
CN(CC(=O)Nc1cccc(F)c1)C(=O)c1cccc(S(=O)(=O)N2CCN(c3ccc(F)cc3)CC2)c1	42*	-17	15	28	5	4	14
NC(=O)c1cc([N+](=O)[O-])ccc1NCc1ccc(N)cc1	52*	-1	45	73*	41	64*	50*
O=C(Nc1ccncc1)c1ccc(-c2ccccc2)cc1	62*	-8	8	-35	-31	-87	33
CCOc1ccc(C2C=C(c3ccc(F)cc3)Nc3ncnn32)cc1 (centres undefined)	-31	-63	-64	-52	-43	nt	nt
NC(=O)c1ncn([C@@H]2O[C@H](C(=O)N3CCCN(Cc4ccccc4F)CC3)[C@@H](O)[C@H]2O)n1	-20	nt	nt	1	nt	nt	nt
COc1ccccc1CCNC(=O)C(C)n1nc(C)c2c(C)n(-c3ccccc3)nc2c1=O (centres undefined)	2	17	1	-12	-10	nt	nt
